The record followed here is PubChem BioAssay AID504467 (National Center for Advancing Translational Sciences (NCATS), 2011).

Molecules are shown by their SMILES. Out of some 330,000 compounds screened, about 7,700 (2.3%) were called active. A call without a number means that no potency is given here. Roughly 26% stayed inconclusive and do not appear here. This is one part of a sample in which actives are shown more often than they occur. Calls come from the whole dose curve; as a rule, active = well fitted inhibition curve with a large enough effect; inconclusive = small, poorly fitted or top-dose-only effect, or effect the other way; inactive = flat fitted curve, though single readings scatter.
Potency is the fitted concentration of half-maximal effect.

The test is described as follows: qHTS screen for small molecules that inhibit ELG1-dependent DNA repair in human embryonic kidney (HEK293T) cells expressing luciferase-tagged ELG1. Note: nearly all actives have a fitted effect of over 55% in size. The note with it: HEK293T ELG1-luciferase reporter, luminescence, 16 h, DNA damage induced by 5-fluorouridine; series mostly up to 46.1 µM. Put shortly:
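DMSO vehicle served as the neutral condition. Each well held 2,000 cells given 5-fluorouridine plus compound; after 16 hr at 37 °C/5% CO2, ONE-Glo was added and luciferase measured 30 min later.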
On the technique in general: In qHTS, concentration-response curves come from the screen itself.
As for `CS(=O)(=O)c1ccc2nc(NC(=O)CN3CCCCCC3)sc2c1`, the Potency result was “inactive”. Turning to `Cc1cccc(NC(=O)c2nnn(-c3cccc(C(F)(F)F)c3)c2N)c1`, the Potency entry was “inactive”. For the compound `O=c1cc(CN2CCN(S(=O)(=O)/C=C/c3ccccc3)CC2)c2ccc(O)cc2o1`, the Potency result was “inactive”. To `Cn1c(CCN2CCCC2)nc2cc(NS(=O)(=O)c3ccccc3)ccc21` belongs “inactive”; to `Cc1ccc(S(=O)(=O)N(C)CC(=O)NCC(c2ccc(F)cc2)N2CCOCC2)cc1` (stereo not drawn), “inactive”; to `COc1ccccc1C(=O)Nc1ccc(C)c(S(=O)(=O)N2CCCCC2)c1`, 4.11 µM (active). For `Cc1ccc(S(=O)(=O)N2CCC(C(=O)OCC(=O)N(C)c3ccccc3)CC2)cc1C` the value was “inactive”; for `Cc1ccccc1SCC(=O)OCC(=O)N1CC(=O)Nc2ccccc21`, “inactive”. `O=C(COc1ccc(S(=O)(=O)Nc2cccc(C(F)(F)F)c2)cc1)N1CCOCC1`: the Potency result was “inactive”. On to `C/C(=N\OC(=O)c1ccccc1)c1c(C)nc2cc(C)ccn12`, for which the Potency result was “inactive”. To `CC(C)C(=O)Nc1cccc(NC(=S)NC(=O)C(c2ccccc2)c2ccccc2)c1` belongs 16.4 µM (active); to `CNS(=O)(=O)c1cccc(C(=O)OCC(=O)N2c3ccccc3NC(=O)C2(C)C)c1`, “inactive”. To `Cc1cccn2c(CNCC(C)Oc3cccnc3)c(C(=O)N3CCOCC3)nc12` (stereo not drawn) belongs “inactive”; to `COc1ccccc1C(=O)NCCn1cc(SCC(=O)NCc2ccco2)c2ccccc21`, 25.9 µM (active). As for `CCn1ccnc1CN1CCCC(C(=O)c2ccc3c4c(cccc24)CC3)C1` (stereo not drawn), the Potency result is “inactive”. Regarding `COc1ccc(S(=O)(=O)Nc2ccc3oc(C)c(C(C)=O)c3c2)cc1`, the Potency was 2.59 µM (active). Turning to `CCCn1c(CCNc2nc(-c3ccc(OC)cc3)cs2)nc2ccccc21`, the Potency result is “inactive”.

Take `CCCCN(C(=O)CSCC(=O)Nc1ccc(OC)cc1)c1c(N)n(CCC)c(=O)[nH]c1=O`: the Potency entry was “inactive”. For `Cc1ccccc1NC(=O)NCC1CCN(Cc2cccc(Cl)c2)CC1` the value was “inactive”; for `O=C(Nc1ccccc1Cl)/C(Cl)=C(\Cl)S(=O)c1ccccc1` (stereo not drawn), 9.2 µM (active).

For `COc1ccc(N2CCN(C(=O)Cn3cnc4sc(C)c(S(=O)(=O)N5CCOCC5)c4c3=O)CC2)cc1`, the Potency result is “inactive”. In the case of `CC(=O)NC(Cc1c[nH]c2ccccc12)C(=O)O` (stereo not drawn), the Potency result was “inactive”. To `CC(=O)Nc1ccc(C(=O)Nc2cccc(S(=O)(=O)NC3=NCCC3)c2)cc1` belongs “inactive”; to `O=C(Nc1ccccc1N1CCCC1)c1ccc(F)c(S(=O)(=O)N2CCOCC2)c1`, “inactive”; to `Cc1cc(NC(=O)CCN2CCN(Cc3ccccc3)CC2)ccc1Br`, “inactive”.

Regarding `COc1ccc(NS(=O)(=O)c2ccc(Oc3c(C#N)cccc3C#N)cc2)cc1`, the Potency is 2.31 µM (active). For `C=CC[C@@H](CC(=O)NCCO)C(=O)N[C@H](C)COC(=O)[C@@H](CC=C)CC(=O)OC(C)(C)C` the value was “inactive”; for `CCCc1cc(=S)n2c([nH]c3ccccc32)c1C#N`, 16.4 µM (active). Take `COc1cccc(CC(=O)Nc2ccc(-c3csc(C)n3)cc2)c1`: the Potency result was “inactive”. As to `CCc1ccccc1NC(=O)CN(C)C(=O)c1cc(C2CC2)nn1-c1ccccc1`, the Potency result was “inactive”.

For `CCOCCCN(C)C1CCN(C(=O)c2oc3ccccc3c2NC(=O)Cc2cccc([N+](=O)[O-])c2)CC1`, the Potency result is “inactive”. In the case of `Cc1noc(C)c1C(=O)OC(C)C(=O)Nc1ccc2c(c1)OCO2` (stereo not drawn), the Potency entry was “inactive”. Consider `FC(F)(F)c1ccc2c3n(nc2c1)CCN=C3c1ccc(Cl)cc1`, for which the Potency result is “inactive”. For `O=c1oc2ccccc2c(NC2CCCCC2)c1NS(=O)(=O)c1ccc(Cl)cc1` the value was “inactive”; for `CC1=C/C(=N\S(=O)(=O)c2ccccc2)C(C(C)C)=CC1=O`, “inactive”. As for `Cc1cccc(N2CCC(NCc3c(C(=O)N4CCCCC4)nc4c(C)cccn34)CC2)c1`, the Potency was 25.9 µM (active). Consider `O=C(Cn1cnc2ccccc2c1=O)NCC1COc2ccccc2O1` (stereo not drawn), for which the Potency entry is “inactive”. For the compound `COc1ccc(NC(=O)C(CC(C)C)NC(=O)C2CCC(C)CC2)cc1` (stereo not drawn), the Potency entry was “inactive”. `Cn1cccc1C(=O)OCC(=O)NCCc1ccccc1`: the Potency entry is “inactive”. For `O=C(CSc1nc2ccccc2c(=O)n1-c1ccc(F)cc1)NC1CC1` the value was “inactive”; for `CCN(CC)P(=O)(Nc1ccc(SC(F)F)cc1)c1ccc(N(C)C)cc1NC(=O)c1ccco1` (stereo not drawn), 7.3 µM (active); for `COc1ccc(-n2c(=O)[nH]c3cc(C(=O)NCCc4ccc(OC)c(OC)c4)ccc3c2=O)c(OC)c1`, “inactive”. For `Cc1ccc(C(CC(=O)O)NC(=O)c2ccc(S(=O)(=O)N3CCCC3)cc2)cc1` (stereo not drawn) the value was “inactive”; for `CN(C)c1ccc(C2N(C)C(=O)c3ccccc3N2C)cc1` (stereo not drawn), “inactive”; for `O=C(CN1C(=O)NC2(CCOc3ccccc32)C1=O)Nc1cccc([N+](=O)[O-])c1` (stereo not drawn), “inactive”.

Take `Cc1noc(C)c1C(=O)OCC(=O)/C=C1\N(C)c2ccccc2C1(C)C`: the Potency result is “inactive”.

For the compound `CCN(c1ccccc1)S(=O)(=O)c1cccc(C(=O)NCc2ccccc2CN2CCOCC2)c1`, the Potency was 11.6 µM (active).

Take `COc1cc(C2CC(=O)Oc3cc(OC)c(OC)c(OC)c32)cc(OC)c1OC` (stereo not drawn): the Potency result is “inactive”. In the case of `Cc1cc2oc(=O)cc(CN3CCN(Cc4ccccc4)CC3)c2cc1C`, the Potency entry is “inactive”. For `c1ccc(-c2oc3ncnc(N4CCOCC4)c3c2-c2ccccc2)cc1` the value was “inactive”; for `O=C(C1CCN(C2CCN(Cc3cccc4c3OCO4)CC2)CC1)N1CCOCC1`, “inactive”; for `NCCN1CCN2C(=O)CN(C(=O)c3ccccc3)CC12` (stereo not drawn), “inactive”. For `COc1ccc(Nc2cc(=O)oc3ccccc23)cc1` the value was 4.61 µM (active); for `NS(=O)(=O)c1ccc(CCNC(=O)CNC(=O)Cc2ccccc2)cc1`, “inactive”. For `CCN1C(=O)[C@@H]2[C@@H](c3ccc(-c4ccccc4)cc3)N3CCCC[C@@]3(C(=O)OC)[C@@H]2C1=O` the value was “inactive”; for `CC1CC(C)CN(CCCNC(=O)c2csc3c2CCCCC3)C1` (stereo not drawn), “inactive”; for `CCOc1ccc(S(=O)(=O)Nc2cccc(C(=O)NCC3(N4CCCCC4)CCCCC3)c2)cc1`, “inactive”. On to `Cc1ccc(CC(=O)N(C)CC(=O)N(CC(C)C)c2c(N)n(CC(C)C)c(=O)[nH]c2=O)cc1C`, for which the Potency result was “inactive”. On to `CC(=O)NCCc1ccc(S(=O)(=O)Nc2ccc(C)c(S(=O)(=O)N3CCOCC3)c2)cc1`, for which the Potency entry was “inactive”. In the case of `O=C(NCc1ccccc1)c1ccc(S(=O)(=O)Nc2cccc(C(F)(F)F)c2)cc1`, the Potency was 13 µM (active). `COc1cccc(OC)c1C(=O)Nc1ccc(Cc2ccncc2)cc1`: the Potency entry was “inactive”. With `CC1CCCCC1NC(=O)Cn1cnc2c1c(=O)n(C)c(=O)n2C` (stereo not drawn), the Potency result is “inactive”.

As to `CCOCC(=O)Nc1sc2c(c1C(=O)OCC)CCCC2`, the Potency result is “inactive”. To `Cc1cccc(C(=O)NCCCN2CCCC2=O)c1` belongs “inactive”; to `CCNC(=S)N(CCc1c(C)[nH]c2ccc(C)cc12)Cc1ccco1`, “inactive”. As for `CCc1ccc2nc(N(CCCN(C)C)C(=O)c3ccc4c(c3)OCCO4)sc2c1`, the Potency entry is “inactive”. For `COc1ccc(-c2nnc(NC(=O)CS(=O)(=O)c3ccc(Cl)cc3)o2)c(OC)c1` the value was “inactive”. For `O=C(Nc1ccc(F)cc1)N1CCCC(c2nc3c(nnn3Cc3ccccc3Cl)c(=O)[nH]2)C1` (stereo not drawn) the value was “inactive”; for `NC(=O)c1ccc(Nc2ccc3c(c2)CCC3)c([N+](=O)[O-])c1`, 11.6 µM (active). Regarding `COc1ccc(CNc2ncnc3ccccc23)cc1`, the Potency is 2.59 µM (active). Regarding `NC(=O)c1cc(-c2cccnc2)nc2ccc(Br)cc12`, the Potency entry was “inactive”. On to `COc1cccc(OCC(O)CN2CCN(CCO)CC2)c1` (stereo not drawn), for which the Potency entry was “inactive”. To `COc1ccc(CC(=O)N[C@@H]2c3cc(OC)c(OC)cc3C[C@H]2OCc2ccccc2)cc1` belongs “inactive”; to `CC(C)(CNC(=O)Cc1ccc(Cl)cc1Cl)N1CCOCC1`, “inactive”; to `CCCCNC(=O)c1cn(CC)c2cc(N3CCN(C(=O)c4ccco4)CC3)c(F)cc2c1=O`, 14.6 µM (active).

Regarding `COc1ccccc1NC(=O)C1CCCN(c2cc(C)nc3ncnn23)C1` (stereo not drawn), the Potency entry is “inactive”.

As to `COc1ccc(CN(C)C(=O)c2cc(-c3ccc(C)cc3C)nc3ccccc23)c(OC)c1OC`, the Potency was 8.2 µM (active). Turning to `O=C(Nc1ccc(S(=O)(=O)Nc2ncccn2)cc1)C12CC3CC(CC(C3)C1)C2`, the Potency entry was “inactive”. Consider `Cc1ccc(-c2cc(C(=O)NC3CCN(Cc4ccccc4)CC3)c3ccccc3n2)cc1`, for which the Potency result was “inactive”. With `CCc1c(C)nc2c(-c3ccccc3)c(C)nn2c1Nc1ccc(NC(C)=O)cc1`, the Potency was 16.4 µM (active). To `Cn1c(=O)oc2cc(S(=O)(=O)N3CCC(C(=O)Nc4ccc(OC(F)(F)F)cc4)CC3)ccc21` belongs “inactive”.

`Cc1ccccc1Nc1nnc(C)c(=O)[nH]1`: the Potency result is “inactive”.

As to `Cc1nn(-c2ccccc2)c(C)c1NC(=O)COc1ccc(Cl)cc1Cl`, the Potency is 20.6 µM (active). To `CCCc1nc(SCC(=O)N2CCCC2)c2c(=O)n(C)c(=O)n(C)c2n1` belongs “inactive”; to `Cc1nc2ccccc2c2oc(C(=O)NCCCN3CCC(C)CC3)cc12`, “inactive”.

With `Cc1c(NC(=O)C(C)OC(=O)c2ccccc2O)c(=O)n(-c2ccccc2)n1C` (stereo not drawn), the Potency entry was “inactive”. For `Cc1cc(NCc2cccnc2)no1` the value was “inactive”; for `Cc1ccccc1C(=O)N1CCC(C(=O)Nc2ccc(S(=O)(=O)N(C)C(C)C)cc2)CC1`, 16.4 µM (active); for `Cc1noc(C)c1S(=O)(=O)N(C)C[C@H]1Oc2ccc(NC(=O)C3CCCCC3)cc2C(=O)N([C@H](C)CO)C[C@@H]1C`, “inactive”. Turning to `CCN(CC)C(=O)[C@H]1CC(CC(=O)NCc2ccco2)C(=O)N2CCc3c([nH]c4ccccc34)[C@]12C` (stereo partly drawn), the Potency entry was “inactive”. To `CCCN(CCC)CCNC(=O)c1cc2c(C)nc3ccccc3c2o1` belongs “inactive”. To `Cc1cc(OCC(=O)NCC(O)c2ccccc2)c2c(C)c(C)c(=O)oc2c1` (stereo not drawn) belongs “inactive”. For `CCOc1ccc(CC(=O)NCCS(=O)(=O)N2CCN(c3ccccc3)CC2)cc1`, the Potency result is “inactive”. To `C=C(C)COc1ccc(-c2nc(N)ncc2-c2ccccc2OC)c(O)c1` belongs “inactive”.

As for `O=S(=O)(c1ccc(SCc2ccc(Br)cc2)nc1)N1CCOCC1`, the Potency result was “inactive”. Turning to `COc1ccc(/C=C2\CCCC3C2=NN(C(=O)c2scnc2C)C3c2ccc(OC)cc2)cc1` (stereo not drawn), the Potency was 18.4 µM (active). To `CCOC(=O)CNC(=O)CSc1ccc2nnc(-c3cccnc3)n2n1` belongs “inactive”. For `Cc1ccc(S(=O)(=O)N2CCN(CC(=O)N/N=C/c3cc([N+](=O)[O-])ccc3Cl)CC2)cc1` the value was “inactive”.
